Screening results: PubChem BioAssay, several laboratories
Y pestis TopoI: inhibitors of Yersinia pestis topoisomerase I | Y. pestis Topo-I cleavage product accumulation, plate reader | activity, % at 10 µM | 360,000 compounds, 0.064% hits | AID 504884; in the data active = activity above about 50%, passing the limit was not always enough
BioA inh: inhibitors of Mycobacterium tuberculosis BioA enzyme; purified M. tuberculosis BioA enzyme, plate reader; inhibition, % at 9.99 µM; 360,000 compounds, 0.096% hits; in the data active = inhibition above about 40%
TcdB inh: inhibitors of Clostridioides difficile toxin B glycohydrolase. inhibition, % at 9.99 µM. AID 652162. TcdB glycohydrolase enzymatic assay, plate reader. P18177. 350,000 compounds, 0.24% hits; in the data active = inhibition above about 10%
MazEF act: MazEF (E. coli) toxin RNase activation | P0AE70 | FAM/BHQ RNA-DNA oligo cleavage fluorescence, 5 h | activation, % at 20 µM | 350,000 compounds, 0.32% hits; in the data active = activation above about 50%
Target sequence (P0AE70 whole entry, looked up): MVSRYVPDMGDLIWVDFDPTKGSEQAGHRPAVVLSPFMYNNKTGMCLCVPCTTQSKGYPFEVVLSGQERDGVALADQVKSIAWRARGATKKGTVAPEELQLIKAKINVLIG
FadD28 FP inh: M. tuberculosis FadD28 bisubstrate binding inhibition | 360,000 compounds, 0.22% hits | FadD28 bisubstrate probe binding, fluorescence polarization | inhibition, % at 12.5 µM; in the data active = inhibition above about 8.5%, passing the limit was not always enough
DUSP3 inh: inhibitors of human VHR1 phosphatase (DUSP3). 290,000 compounds, 0.52% hits. inhibition, % at 13.3 µM. AID 1654. P51452. recombinant VHR phosphatase, pNPP absorbance; in the data active = inhibition above about 50%
Target sequence (P51452 whole entry, looked up): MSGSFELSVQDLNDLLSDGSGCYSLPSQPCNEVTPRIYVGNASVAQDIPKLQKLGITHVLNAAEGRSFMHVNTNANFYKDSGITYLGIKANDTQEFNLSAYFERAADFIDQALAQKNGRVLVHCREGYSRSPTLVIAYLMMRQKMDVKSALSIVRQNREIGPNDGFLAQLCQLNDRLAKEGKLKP
Of the large screens only hits and unclear results are named; the others gave an inactive call; ! = not active in a repeat. This is a sample that favours compounds with a hit; in the whole collection about 1% have one here.

N#Cc1c(C#N)c(-c2ccccc2)n(-c2ccc(C(=O)O)cc2)c1N	FadD28 FP inh 12 (no result: TcdB inh)
O=C(Nc1sc2c(c1C(=O)O)CCCC2)c1ccc(Cl)cc1	TcdB inh 11.7
COc1ccc(/C=C(\C#N)C(=O)NCCc2ccccc2)cc1OCc1ccccc1	MazEF act 83.6 (no result: BioA inh)
COc1cccc(-n2nnc3c(=O)n(Cc4cccc(F)c4)cnc32)c1	none (no result: TcdB inh)
CCOc1ccccc1Nc1nnc(SCC(=O)NC(=O)c2cccn2C)s1	none (no result: BioA inh)
CCOc1ccccc1OCCCCN1CCCC1	none (no result: TcdB inh)
CC(C)CCNC(=O)COc1ccc2c(c1)C(=O)CC(C)(C)O2	none (no result: BioA inh, TcdB inh)
C=CCNc1nc(Cl)ncc1F	none (no result: TcdB inh)
Cc1oc(/N=C/c2ccccc2)c(C#N)c1C	none
O=c1[nH]cnc2scc(-c3ccc(-c4ccccc4)cc3)c12	MazEF act 83 (no result: TcdB inh)
CCOc1cc(/C=N/NC(=O)c2cccnc2)ccc1OCC(N)=O	none (no result: BioA inh)
Cc1ccc(NNC(=O)c2ccno2)cc1Cl	TcdB inh 72.6
CCC(C(=O)Nc1ccc2[nH]ncc2c1)c1ccccc1 (stereo not given)	DUSP3 inh 57.0
O=C(CCN1C(=O)/C(=C/c2ccco2)SC1=S)Nc1ccc(C(=O)O)c(O)c1	FadD28 FP inh 11
COc1ccc(CNC(=O)c2cc3c(=O)n4cccc(C)c4nc3n(CC3CCCO3)c2=N)cc1 (stereo not given)	none
O=C(c1ccco1)N1CCN(c2cc(C(F)(F)F)nc3ncnn23)CC1	DUSP3 inh 51.7 (no result: BioA inh, TcdB inh)
O=C1NC(=S)SC1=Cc1ccc(N(CCCl)CCCl)cc1	FadD28 FP inh 14 (no result: DUSP3 inh)
O=C(O)c1ccc(N(Cc2ccccc2)S(=O)(=O)c2ccccc2)cc1	DUSP3 inh 59!
CCC1CCCCN1CC(=O)c1c(C)[nH]c2cc(C)ccc12 (stereo not given)	DUSP3 inh 52.0 (no result: FadD28 FP inh)
C[C@@H]1CN([C@H](C)CO)C(=O)c2cccc(NC(=O)c3ccc(-c4nccs4)cc3)c2O[C@@H]1CN(C)CC1CC1	none (no result: Y pestis TopoI, MazEF act, FadD28 FP inh, DUSP3 inh)
CC(=O)N(C)C[C@@H]1Oc2cc(/C=C/c3ccccc3)ccc2S(=O)(=O)N([C@H](C)CO)C[C@@H]1C	TcdB inh 13 (no result: Y pestis TopoI, MazEF act, FadD28 FP inh, DUSP3 inh)
O=C(Nc1sc2c(c1C(=O)NCCCO)CCCC2)c1ccccc1	none
Cc1ccc(C2(CCNCc3ccc(N(C)C)cc3)CCOC(C(C)C)C2)cc1 (stereo not given)	DUSP3 inh 57 (no result: BioA inh)
C[C@@H]1CN([C@H](C)CO)C(=O)c2cc(NS(=O)(=O)c3ccccc3)ccc2O[C@@H](C)CCCCO[C@@H]1CN(C)C(=O)c1ccncc1	none (no result: Y pestis TopoI, MazEF act, FadD28 FP inh, DUSP3 inh)
CO[C@@H]1CN(C)C(=O)c2ccc(NC(=O)c3ccc(F)cc3)cc2OC[C@@H](C)N(C(C)=O)C[C@H]1C	none (no result: Y pestis TopoI, MazEF act, FadD28 FP inh, DUSP3 inh)
COc1ccc2c3c(n(C)c2c1)[C@H](CO)N(C(=O)Nc1ccc(F)cc1)CC31CCN(S(=O)(=O)c2cccs2)CC1	none (no result: Y pestis TopoI, BioA inh, MazEF act, FadD28 FP inh, DUSP3 inh)
CCN1[C@@H]2c3ccc(-c4cccc(F)c4)c(=O)n3C[C@@H]2[C@@H](CO)[C@@H]1C(=O)N(C)C	none (no result: Y pestis TopoI, MazEF act, FadD28 FP inh, DUSP3 inh)
COc1cc2c(=O)n(CCC(=O)NCC3CCCO3)c(=O)n(CC(=O)c3ccc(Cl)cc3)c2cc1OC (stereo not given)	DUSP3 inh 50.6 (no result: BioA inh)
CC(=O)N1[C@H](CO)[C@@H](c2ccccc2)C12CN(C(=O)Nc1ccccc1F)C2	none (no result: Y pestis TopoI, BioA inh, MazEF act, FadD28 FP inh, DUSP3 inh)
Cc1cccc(C)c1Nc1nnc(SCC(=O)NC(=O)c2cccn2C)s1	DUSP3 inh 51.3 (no result: BioA inh, TcdB inh)
CCN(CC)S(=O)(=O)c1ccc(Cl)c(NC(=O)c2cc(Cl)ccc2Cl)c1	MazEF act 54
C[C@H]1CCCCO[C@@H](CN(C)Cc2ccccc2)[C@@H](C)CN([C@@H](C)CO)C(=O)c2cc(NC(=O)Nc3cccc4ccccc34)ccc2O1	none (no result: Y pestis TopoI, MazEF act, FadD28 FP inh, DUSP3 inh)
CCC1=NNc2cccc3c(OC)ccc1c23	DUSP3 inh 54 (no result: Y pestis TopoI, BioA inh, TcdB inh, MazEF act, FadD28 FP inh)
O=C(Nc1cccc(NC(=O)c2ccco2)c1)c1ccccc1	DUSP3 inh 57.6
O=c1[nH]c(/C=C\c2ccc(O)c(Cl)c2)nc(O)c1[N+](=O)[O-]	TcdB inh 12
CCCC#Cc1ccc([C@@H]2[C@H]3CN(C(=O)Nc4ccc(F)cc4)CC(=O)N3[C@H]2CO)cc1	none (no result: Y pestis TopoI, BioA inh, MazEF act, FadD28 FP inh, DUSP3 inh)
COc1ccc(NC(=O)CSc2nc3n[nH]c(C)c3c(=N)n2-c2ccc(Cl)c(C)c2)cc1OC	MazEF act 111 (no result: TcdB inh)
C[C@@H]1CN([C@H](C)CO)C(=O)c2cc(NC(=O)CCCCCC(=O)Nc3ccccc3N)ccc2O[C@@H]1CN(C)S(=O)(=O)c1ccccc1	none (no result: Y pestis TopoI, BioA inh, MazEF act, FadD28 FP inh, DUSP3 inh)
Nc1nc(Sc2ccc([N+](=O)[O-])c3nonc23)c2[nH]cnc2n1	MazEF act 60 (no result: BioA inh, DUSP3 inh)
CC1(C)CC(=O)c2cc(OCC(=O)NCCCN3CCN(c4ccc(F)cc4)CC3)ccc2O1	DUSP3 inh 53 (no result: TcdB inh)
Cc1ccc(C=C2C=C(c3ccccc3)OC2=O)cc1	none (no result: BioA inh, DUSP3 inh)
COc1ccc2cc3c(nc2c1)OCC3	TcdB inh 11.5
O=C(CCc1cn2ccccc2n1)NC1CCCc2c1cnn2-c1ccccc1F (stereo not given)	DUSP3 inh 50
CC(=O)Nc1ccc(C(=O)NC(C)c2ccc(-n3ccnc3)cc2)cc1 (stereo not given)	DUSP3 inh 53
CCCNC(=O)C[C@H]1CC[C@@H]2[C@@H](COc3ccc(NC(=O)c4ccc(Cl)cc4)cc3C(=O)N2C)O1	TcdB inh 12.8 (no result: Y pestis TopoI, MazEF act, FadD28 FP inh, DUSP3 inh)
O=C(CCCN1C(=O)/C(=C\c2ccccc2)SC1=S)N1CCOCC1	none (no result: DUSP3 inh)
CCc1ccc(S(=O)(=O)Nc2c(NC3CCCCC3)c3ccccc3oc2=O)cc1	DUSP3 inh 57 (no result: TcdB inh)
CC=Cc1ccc2n(c1=O)C[C@@H]1[C@@H](CO)[C@H](C(=O)Nc3ccccc3)N(CC3CCCC3)[C@H]21 (mixture of isomers)	none (no result: Y pestis TopoI, MazEF act, FadD28 FP inh, DUSP3 inh)
COc1ccc(-n2c(-c3ccc(F)cc3)cnc2SCC(=O)NCc2ccco2)cc1	Y pestis TopoI 51.0 (no result: BioA inh, TcdB inh)
COc1ccccc1Nc1nnc(SCc2cc(=O)n3ccsc3n2)s1	TcdB inh 14.9
COc1ccc(C)cc1CN1C(=O)c2ccccc2C1=O	DUSP3 inh 53 (no result: FadD28 FP inh)
O=C(Nc1ccc(O)cc1)/C(=C\c1ccncc1)NC(=O)c1ccccc1	TcdB inh 23.6
CCCC(=O)N1CCC2(CC1)CN(C(=O)c1ccc(F)cc1)[C@H](CO)c1[nH]c3cc(OC)ccc3c12	none (no result: Y pestis TopoI, BioA inh, MazEF act, FadD28 FP inh, DUSP3 inh)
c1ccc(Nc2cccc3c(Nc4ccccc4)cccc23)cc1	none
CCOC(=O)c1nnn(-c2nonc2N)c1-c1ccc(Cl)cc1	none (no result: BioA inh)
Cc1cc(NC(=O)CCC(=O)N(Cc2ccco2)C(C(=O)NC2CCCC2)c2ccccc2C)no1 (stereo not given)	MazEF act 54.9 (no result: TcdB inh)
O=C(NC1CCCc2c1cnn2-c1ccc(F)cc1F)c1csnn1 (stereo not given)	DUSP3 inh 54
Cc1cc(N2CCN(C(=O)c3ccco3)CC2)n2ncnc2n1	none (no result: BioA inh, TcdB inh)
O=c1oc2ccccc2c(NC2CCCCC2)c1NS(=O)(=O)c1ccc(F)cc1	none
CCCCCCCCN1[C@@H](CC(C)=O)c2cc(C(F)(F)F)ccc2S1(=O)=O	Y pestis TopoI 66.3 (no result: DUSP3 inh)
